14-3-3 Bad inh = disrupts binding of bovine 14-3-3 zeta to phospho-Bad peptide; P63103; actives 0.71% (n = 220,000); inhibition, % at 21.7 µM; TR-FRET 14-3-3zeta/Dy647-pBad peptide displacement, 1 h;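 active means inhibition above about 70%, limit read from the data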;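 further: 0% = full 14-3-3 plus peptide FRET controls and 100% = background without 14-3-3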
Target sequence (P63103 whole entry, looked up): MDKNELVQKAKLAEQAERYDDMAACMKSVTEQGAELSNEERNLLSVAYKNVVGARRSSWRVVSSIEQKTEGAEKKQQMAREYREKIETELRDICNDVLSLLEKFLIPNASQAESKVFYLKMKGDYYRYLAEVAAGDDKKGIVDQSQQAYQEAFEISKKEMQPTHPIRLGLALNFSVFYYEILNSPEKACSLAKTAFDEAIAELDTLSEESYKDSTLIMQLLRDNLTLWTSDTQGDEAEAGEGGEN
NCF1 inh = blocks human p47phox regulatory protein of NADPH oxidases | P14598 | p47phox/p22phox peptide binding, fluorescence polarization, 2 h | inhibition, % at 24.7 µM | actives 0.53% (n = 220,000) | AID 1274;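 active means inhibition above about 30%, limit read from the data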;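 further: 0% = p47phox with labelled peptide and 100% = labelled peptide alone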
Mcl1-Bid inh = Mcl-1/Bid interaction inhibition | inhibition, % at 21.7 µM | Q07820 | TR-FRET Mcl-1/Bid-Dy647 peptide binding, 1536-well | AID 1021 | actives 0.97% (n = 220,000);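 active means compounds that cut the binding signal by more than half at the single screening dose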;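 further: His-tagged Mcl-1 with europium anti-His antibody binding Bid BH3 peptide; 0% = Mcl-1 plus peptide wells and 100% = peptide-only wells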
Target sequence (Q07820 whole entry, looked up): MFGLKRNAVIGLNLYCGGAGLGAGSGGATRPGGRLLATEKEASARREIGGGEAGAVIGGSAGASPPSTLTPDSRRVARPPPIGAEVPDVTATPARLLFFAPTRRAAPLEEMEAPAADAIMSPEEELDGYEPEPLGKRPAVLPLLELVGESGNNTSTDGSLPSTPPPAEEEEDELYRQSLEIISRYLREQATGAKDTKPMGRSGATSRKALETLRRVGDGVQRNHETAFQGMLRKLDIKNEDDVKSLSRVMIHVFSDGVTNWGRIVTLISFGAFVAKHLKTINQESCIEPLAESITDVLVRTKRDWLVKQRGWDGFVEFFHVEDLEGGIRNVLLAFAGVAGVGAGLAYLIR
Mcl1-Noxa inh = disrupts binding of human Mcl-1 to Noxa peptide; Q07820; TR-FRET Mcl-1/Noxa peptide binding, 2 h; inhibition, % at 21.7 µM; actives 1.5% (n = 220,000);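 active means compounds that cut the protein-peptide binding signal by more than 50% relative to plate controls in a single-dose test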;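 further: His-tagged Mcl-1 with rhodamine Noxa BH3 peptide and terbium anti-His antibody; 0% = Mcl-1 plus Noxa peptide wells and 100% = peptide-only wells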
Mcl-1 Bim block = disrupts Bim peptide binding to human Mcl-1; Bead-based flow cytometry, Bim peptide-Mcl-1 binding; inhibition, % at 10 µM; actives 0.1% (n = 190,000); Q07820; in the data active means inhibition above about 40%;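 further: 0% = no compound tracer wells and 100% = peptide blocker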
* = called active by the depositor; · = no result given; ! = not confirmed by another sample; [ ] = dose if it differs, or a comment. Compounds with a hit are over-represented: about 3.1% of the library has one in this group of screens.

SMILES	14-3-3 Bad inh	NCF1 inh	Mcl1-Bid inh	Mcl1-Noxa inh	Mcl-1 Bim block
COc1cc2c(C#N)c(N3CCCCC3)nc(N)c2c(N)n1	-4	-8	-58	3	1
COc1ccc2c(CC(=O)Nc3ccc(OC)nc3)coc2c1	-10	35*	-23	-8	0
Cc1cccc2c(N=Nc3ccc(S(=O)(=O)Nc4cccc(Cl)c4)cc3[N+](=O)[O-])c(O)[nH]c12	13	-6	-2	39	4
COc1ccc(-c2noc(-c3cccs3)n2)cc1OC	36	-4	58*	32	·
COc1cc(NC2c3ccccc3C(=O)N2Cc2ccc3c(c2)OCO3)cc(OC)c1 (stereo not drawn)	1	-1	-19	17	·
N#C/C(=C(/O)COC(=O)c1ccc(Cl)c(S(=O)(=O)N2CCOCC2)c1)c1nc2ccccc2[nH]1	4	-41	-1	52*	-1
CN(CCN(C)C(C)(C)C)C(=O)C(c1ccccc1)c1ccccc1	52	-7	74*	21	·
Cc1cc(C(=O)Nc2ccc3c(c2)CCC3)c2ccccc2n1	-4	-23	-15	27	0
CCCCCCCCCC[n+]1cccc2c3ccccc3ccc21	5	50*	21	42	-2
COc1cc(/C=N/NC(=O)c2ccccc2Cl)ccc1Oc1ccc([N+](=O)[O-])cn1	-10	2	-11	-7	2
CCCCc1ccc(NC(=S)Nc2ccc(Cl)c(S(=O)(=O)N(C)C)c2)cc1	-4	-18	-33	16	-6
O=C(Nc1ccc([N+](=O)[O-])cc1)Nc1ccc(OC(F)F)c(Cl)c1	3	-45	6	52*	-3
COc1ccc(CCn2c(=N)c(C(=O)NCc3ccco3)cc3c(=O)n4ccccc4nc32)cc1	1	22	0	68*	2
O=C1CC(c2ccco2)CC(O)=C1C=NCCN1CCN(C(=O)Nc2ccc(Cl)cc2)CC1 (stereo not drawn)	0	-14	-52	5	0
CO/N=C/c1cccn1-c1nccc(OC)c1C#N	-7	4	-26	5	0
NS(=O)(=O)c1ccc(-c2ccc(/C=N/NC(=O)c3ccc([N+](=O)[O-])cc3)o2)cc1	1	5	1	27	·
C#CCOCCOCCOCCNc1nc(N2CCN(C(=O)[C@H](CCC(=O)O)n3cc(C(N)CO)nn3)CC2)nc(N2CCN(C(=O)[C@H](Cc3ccc(O)cc3)n3cc(C(N)CC(C)C)nn3)CC2)n1 (stereo partly drawn)	34	-1	17	28	-4
CCOC(=O)COc1ccc(C2CC(C)=NN2c2ccccc2)cc1 (stereo not drawn)	-15	-9	-32	-9	-3
COc1ccc(C2c3ccc(O)cc3Oc3ncn4nc(-c5ccco5)nc4c32)cc1OC (stereo not drawn)	24	2	34	34	·
Cc1cc(OCC(=O)N2CCOCC2)ccc1[N+](=O)[O-]	9	1	-26	-14	·
O=C(CN1CCCCC1)N1c2ccccc2CCc2ccccc21	-14	-12	-27	10	0
C[c-]1[c-](C)[c-](C)[c-](C)[c-]1C.[Fe].c1cc2nccc(N3CCCC3)[c-]2c1 (stereo not drawn)	23	30*!	-107	55*!	·
Cc1ccc(-c2nc(NC(=O)CSc3cc(C)c4ccccc4n3)ns2)cc1	75*	52*	-23	-212	-425
COc1ccc(CCNC(=O)c2ccc(CNS(=O)(=O)c3ccc(C(C)(C)C)cc3)cc2)cc1OC	2	-9	97*	17	-6
COc1ccc(CCNS(=O)(=O)c2ccc(OC)cc2)cc1	-5	-15	-9	19	-1
SMILES	14-3-3 Bad inh	NCF1 inh	Mcl1-Bid inh	Mcl1-Noxa inh	Mcl-1 Bim block
O=C(COc1ncnc2ccccc12)c1ccc(Cl)cc1	3	-4	-30	6	-3
O=C(CCl)Nc1cc2[nH]c(=O)[nH]c2cc1Br	-4	3	-17	51*	3
O=S(=O)(c1ccc(Cl)cc1)N1CCC(N2CCOCC2)CC1	80*	-2	29	-1	1
CCCn1nc(NC(=O)c2cccs2)c2cc3cc(OC)ccc3nc21	92*[fluorescence artefact?]	-47	18	17	4
C1CN(CC2CCN(c3nc4nonc4nc3N3CCSCC3)CC2)CCO1	-16	34*	-12	3	0
c1ccc2c(c1)ncn2CCCCOc1ccc2c(c1)CCC2	59	-11	69*	39	-1
O=C(CNc1ccc2ccccc2c1)N/N=C/c1ccc([N+](=O)[O-])o1	37	5	65*	70*	0
CC(C)(C)c1ccc(CN2N=Nc3ccccc3S2(=O)=O)cc1	9	34*	20	77*	-3
O=C(O)c1ccc(-c2nc(-c3ccc(Cl)c(Cl)c3)cs2)cc1	8	-11	5	-2	-1
CCOC(=O)C1=C(O)/C(=C\c2ccc(CNC(=O)C(=O)Nc3ccccc3)o2)N=C1C	1	-13	40	96*	-1
FC(F)(F)C1=CC(c2ccccc2)=NCCN1	5	5	-24	88*	-2
O=C(Nc1ccc(S(=O)(=O)N2CCCCCC2)cc1)c1ccc(Br)o1	5	-16	-13	32	-8
CCOc1ccc(-c2cc(N)n(S(=O)(=O)c3cccc4nsnc34)n2)cc1	-5	-5	-44	-2	·
CC(C)(C)C(=O)N1N=C(c2ccc(NS(C)(=O)=O)cc2)CC1c1cccs1 (stereo not drawn)	-11	0	1	6	3
CCCN1C(=O)/C(=c2\s/c(=C3\C=Cc4ccccc4N3CC)c(=O)n2-c2ccccc2)SC1=S	1	70*	-26	0	0
COc1cccc(-c2nc(Oc3cccc(C)c3C)c3ccccc3n2)c1O	0	15	52*	20	-4
Nc1nc(CN2CCN(c3ccccn3)CC2)nc(Nc2ccc(Cl)cc2)n1	-10	0	-8	2	-5
N=c1c(C(=O)NCc2ccc(F)cc2)cc2c(=O)n3ccccc3nc2n1Cc1cccnc1	13	3	20	75*	0
CCc1c(C)sc(NC(=O)OC)c1C(=O)N1CCCCC1	-1	37*	8	16	-5
Cn1c(=O)c2c(-c3ccccc3)n(C3CCCCC3)cc2n(C)c1=O	19	57*	-94	-8	0
CCCCN=C1NN=C(c2cccc([N+](=O)[O-])c2)CS1	-5	6	9	51*	3
CC(=O)OC1CC(c2cc(C(C)(C)C)c(O)c(C(C)(C)C)c2)=NO1 (stereo not drawn)	2	-9	-33	9	·
Cc1ccc(S(=O)(=O)Oc2ccccc2/C=N/Nc2ccc(C(=O)O)cc2)cc1	-21	-12	9	34	·
CC(C)Sc1nc2ncnc(N)c2[nH]1	-7	-1	-10	-5	-3
COc1cc(/C=N/NC(=O)C(=O)NCc2ccco2)cc(Cl)c1O	60	1	-14	62*	·
SMILES	14-3-3 Bad inh	NCF1 inh	Mcl1-Bid inh	Mcl1-Noxa inh	Mcl-1 Bim block
CC(C)N1CCc2c(sc(NC(=S)NC(=O)c3ccccc3)c2C#N)C1	-6	-147	-23	35	-9
C[C@@H](Oc1ccccc1)c1nnn(Cc2ccccc2)c1-c1c([C@@H](C)Oc2ccccc2)nnn1Cc1ccccc1	-4	-12	-22	-16	·
COc1ccc(CN2C(=O)Cc3c2nc(N)c2c(N)nc(N4CCCCC4)c(C#N)c32)cc1	-8	-23	-14	58*	0
CN(C)S(=O)(=O)c1cccc(-n2sc3ccccc3c2=O)c1	-8	93*	-44	32	-3
O=C(Nc1cccc(-c2cn3ccccc3n2)c1)c1cc2ccccc2oc1=O	64	43*	60*	59*	2
COc1cccc(/C=N/N2C(=O)CSC2=S)c1O	0	-38	-39	22	-5
Cc1cc(C[n+]2cc(Br)ccc2N)c2ncccc2c1	5	2	-15	-10	·

Screening results (PubChem)
